Results filed as inconclusive are left out. A call without a number means that no potency is given here. A number with no mark means an inactive call. Calls of active or inactive are those of the source. The call rests on the fitted dose curve; in most records, active means well fitted cell-killing curve with a large enough effect in the repeat runs; inconclusive means weak or mixed curves, or effect the other way; inactive means flat fitted curve, though single readings scatter.
Experiments:
[1] = cAMP Responsive Elements (CRE) small molecule antagonists, cell-based qHTS assay: qHTS cell viability counter screen (AID 2060913); further: nearly all actives have a fitted effect of over 40% in size
Summary of the method: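 Steps: cells plated and held 18 hrs at 37 C/5% CO2; compounds and NKH477 (0.25 uM final) added; 3 hrs incubation; reporter substrate read; CellTiter-Glo added to measure cytotoxicity by luminescence.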

[2] = cAMP Responsive Elements (CRE) small molecule agonists, cell-based qHTS assay: qHTS cell viability counter screen (AID 2060914);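 further: viability read after 3 h of compound exposure; nearly all actives have a fitted effect of over 50% in size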
Summary of the method: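 HEK 293T CRE-bla; DMEM + 10% dialyzed FBS, 25 mM HEPES; 18 h pre-incubation; compound 3 h, 37 °C/5% CO2; CellTiter-Glo added after reporter read; luminescence after 30 min RT.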

| Compound | Potency [1] | Potency [2] | viability change, negative = cytotoxic [1] | activity change, negative = cytotoxicity [2] |
| --- | --- | --- | --- | --- |
| [Cl][Nd]([Cl])[Cl] | inactive | inactive | – | – |
| [Cl][In]([Cl])[Cl] | inactive | inactive | – | – |
| CC(C)NC(=O)NC(C)C | inactive | inactive | – | – |
| Cc1cccc(Br)c1 | inactive | inactive | – | – |
| COC(c1ccccc1)(c1ccccc1)[C@H](Oc1nc(C)cc(C)n1)C(=O)O | inactive | inactive | – | – |
| CCN(CC)CCOC(=O)C(c1ccccc1)C1CCCCC1 (stereo not given) | inactive | inactive | – | – |
| Cc1ccc(C)c([N+](=O)[O-])c1 | inactive | inactive | – | – |
| CC(=O)OC1C2(C)CCC(C2)C1(C)C (stereo not given) | inactive | inactive | – | – |
| C/C=C/C(=O)C1=C(C)C=CCC1(C)C | inactive | inactive | – | – |
| COc1ccc([C@@H]2CC(=O)c3c(O)cc(O[C@@H]4O[C@H](CO[C@@H]5O[C@@H](C)[C@H](O)[C@@H](O)[C@H]5O)[C@@H](O)[C@H](O)[C@H]4O)cc3O2)cc1OC | inactive | inactive | – | – |
| CC(C(=O)O)c1ccc(C(=O)c2ccccc2)s1 (stereo not given) | inactive | inactive | – | – |
| CCOC(=O)C1=C(C)NC(C)=C(C(=O)OC)C1c1cccc([N+](=O)[O-])c1 (stereo not given) | inactive | inactive | – | – |
| C=C(C)C(=O)OCCOC(=O)CC(C)=O | inactive | inactive | – | – |
| CC(=O)/C=C/c1ccco1 | inactive | inactive | – | – |
| CN1C(=O)c2ccc([N+](=O)[O-])cc2C1=O | inactive | inactive | – | – |
| CCCN(CCC)CCc1cccc2c1CC(=O)N2 | inactive | inactive | – | – |
| CN1[C@@H]2CC[C@H]1CC(NC(=O)n1c(=O)[nH]c3ccccc31)C2 (stereo not given in full) | inactive | inactive | – | – |
| CN1CCN(c2c(F)cc3c(=O)c(C(=O)O)cn4c3c2OCN4C)CC1 | – | – | 3.45% [at 18.9 µM] | 10.7% [at 18.9 µM] |
| CCCCc1nc(Cl)c(CO)n1Cc1ccc(-c2ccccc2-c2nn[nH]n2)cc1 | inactive | inactive | – | – |
| CCCC(=O)OCCC(C)C | inactive | inactive | – | – |
| Cc1ccc2nc(-c3ccc(N)cc3)sc2c1S(=O)(=O)O | inactive | inactive | – | – |
| Oc1ccc(Cc2ccccc2O)cc1 | inactive | inactive | – | – |
| CCC(=O)O[C@]1(C(=O)SCF)[C@H](C)C[C@H]2[C@@H]3C[C@H](F)C4=CC(=O)C=C[C@]4(C)[C@@]3(F)[C@@H](O)C[C@@]21C | inactive | inactive | – | – |
| c1ccc2sc(SSN3CCOCC3)nc2c1 | inactive | inactive | – | – |
| C=C1CC[C@H]2C[C@@H]1C2(C)C | inactive | inactive | – | – |

| Compound | Potency [1] | Potency [2] | viability change, negative = cytotoxic [1] | activity change, negative = cytotoxicity [2] |
| --- | --- | --- | --- | --- |
| CC(=O)OC(C)(C)C | inactive | inactive | – | – |
| O=C[O][Al]([O]C=O)[O]C=O | inactive | inactive | – | – |
| COS(C)(=O)=O | inactive | inactive | – | – |
| NC(=O)C(c1ccccc1)(c1ccccc1)[C@@H]1CCN(CCc2ccc3c(c2)CCO3)C1 | inactive | inactive | – | – |
| CCCCOC(=O)c1ccc(O)cc1 | inactive | inactive | – | – |
| CC(=O)Oc1ccc2c(c1)CC[C@@H]1[C@@H]2CC[C@]2(C)[C@@H](O)CC[C@@H]12 | inactive | inactive | – | – |
| C=C[Si](OC(=C)C)(OC(=C)C)OC(=C)C | inactive | inactive | – | – |
| [Cl][Dy]([Cl])[Cl] | inactive | inactive | – | – |
| COc1ccc(C(=O)Nc2nc3ccccc3c(NCc3ccccc3)c2C#N)cc1 | inactive | inactive | – | – |
| C[C@H](CCC(=O)NCC(=O)O)[C@H]1CC[C@H]2[C@@H]3[C@H](O)C[C@@H]4C[C@H](O)CC[C@]4(C)[C@H]3C[C@H](O)[C@]12C | inactive | inactive | – | – |
| CN(C)CCN1CCOCC1 | inactive | inactive | – | – |
| NC=O | inactive | inactive | – | – |
| O=C(c1ccccc1)c1ccccc1 | inactive | inactive | – | – |
| CCCC(C)C | inactive | inactive | – | – |
| CC(C=O)Cc1ccc(C(C)C)cc1 (stereo not given) | inactive | inactive | – | – |
| Cc1nc(-c2ccc(Cl)cc2)oc1COC(C)(C)C(=O)O | inactive | inactive | – | – |
| O=C(O)[C@H](O)[C@@H](O)[C@H](O)[C@H](O)CO | inactive | inactive | – | – |
| Cc1nc2ccccc2n1Cc1ccc(Cl)cc1 | inactive | inactive | – | – |
| COc1cc(C(=O)N2CCCCCCC2)cc(OC)c1OC | inactive | inactive | – | – |
| CCCCCCCC[Si](OCC)(OCC)OCC | inactive | inactive | – | – |
| C=C(C)C(=O)OCCCCCCCCCCCC | inactive | inactive | – | – |
| CC(C)CC(O)Cc1ccccc1 (stereo not given) | inactive | inactive | – | – |
| COC(=O)CC(C)=O | inactive | inactive | – | – |
| Cc1cc(NS(=O)(=O)c2ccc(N)cc2)no1 | inactive | inactive | – | – |
| COc1ccc2cc(CCC(C)=O)ccc2c1 | inactive | inactive | – | – |
